Potency, activity, negative = cell killing and activity change, negative = cytotoxicity data for 17 compounds are collected here from PubChem BioAssay (NCATS).

Molecules are shown by their SMILES. Several values for one entry are separate records, joined by “and”; a condition that tells them apart may be missing. Equal values may be shown once. Inconclusive results are not listed. A structure can be active in one record and inactive in another. A number with no mark means an inactive call. Activity calls are given as the source filed them. Calls follow the shape of the dose curve; as a rule, active = well fitted curve in the direction sought with a large enough effect; inconclusive = small, poorly fitted or top-dose-only effect, or another doubt; inactive = no such curve, though single readings can be large; an effect the other way counts as inactive or inconclusive.

Experiment [1] concerns WaGa. As to the kind of experiment: qHTS assay to identify novel small-molecules to repurpose for Merkel cell carcinoma treatment (AID 1296009). Also: nearly all actives have a fitted effect of over 60% in size. Also: potency is read from the fitted curve at half-maximal effect. The following applies: MCC and control cell lines, CellTiter-Glo viability, 72 h; series mostly up to 46 µM. In outline: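 Luminescence from CellTiter-Glo, read 10 min after addition at room temperature, reported viability following a 72 hr, 37 degree celsius treatment with NPC or MIPE compounds in titration; values normalized to plate controls.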
(In qHTS, concentration-response curves come from the screen itself.)

For experiment [2], the system named is C33A. As to the kind of experiment: Primary qHTS to identify gynecologic anti-cancer compounds using libraries of approved drugs and bioactive compounds (AID 1345084). Also: nearly all actives have a fitted effect of over 55% in size. Conditions: Gynecologic cancer cell panel viability, ATPlite luminescence, 48 h; series mostly up to 57.5 µM. In outline: (§1)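 Five-point cytotoxicity, 48 h drug exposure at 37 C, 5% CO2, on cells seeded 16 h beforehand. ATP content read by ATPlite luminescence.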

Experiment [3] relates to CAOV3. The experiment is described as above. The following applies: Gynecologic cancer cell panel viability, ATPlite luminescence, 48 h; series mostly up to 57.5 µM. In outline: as §1
On the technique in general: In ATP-based viability assays light output follows the ATP content of the culture.

Experiment [4] relates to CASKI. Described as above. The following applies: Gynecologic cancer cell panel viability, ATPlite luminescence, 48 h; series mostly up to 57.5 µM. The gist of the method:
as §1

The subject of experiment [5] is Es-2. The experiment is described as above. Conditions: Gynecologic cancer cell panel viability, ATPlite luminescence, 48 h; series mostly up to 57.5 µM. The gist of the method:
as §1

The subject of experiment [6] is HeLa. Described as above. Conditions: Gynecologic cancer cell panel viability, ATPlite luminescence, 48 h; series mostly up to 57.5 µM. The gist of the method:
as §1

Experiment [7] deals with Hek293T. The experiment is described as above. The following applies: Gynecologic cancer cell panel viability, ATPlite luminescence, 48 h, control line for the selectivity index; series mostly up to 57.5 µM. The gist of the method: as §1
Experiment [8] concerns JEG-3. Described as above. Conditions: Gynecologic cancer cell panel viability, ATPlite luminescence, 48 h; series mostly up to 57.5 µM. In outline: as §1
Experiment [9] has as its system OV90. Described as above. Conditions: Gynecologic cancer cell panel viability, ATPlite luminescence, 48 h; series mostly up to 57.5 µM. In outline:
as §1

Experiment [10] has as its system PA-1. The description is as above. The following applies: Gynecologic cancer cell panel viability, ATPlite luminescence, 48 h; series mostly up to 57.5 µM. In outline:
as §1

Experiment [11] deals with SKOV3. Described as above. Conditions: Gynecologic cancer cell panel viability, ATPlite luminescence, 48 h; series mostly up to 57.5 µM. In outline:
as §1

Experiment [12] deals with Tov-21-G. The experiment is described as above. Conditions: Gynecologic cancer cell panel viability, ATPlite luminescence, 48 h; series mostly up to 57.5 µM. In outline: as §1
In experiment [13] the test system is Tov112D. Described as above. The following applies: Gynecologic cancer cell panel viability, ATPlite luminescence, 48 h; series mostly up to 57.5 µM. The gist of the method:
as §1

A short description of experiment [14]: Drug repurposing screens with cells derived from glioblastoma tumor samples (AID 1345199). Also: nearly all actives have a fitted effect of over 40% in size. Also: potency is read from the fitted curve at half-maximal effect. Conditions: GBM patient neurospheres viability, ATP luminescence, 48 h. In outline:
(§2)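 Primary testing used CD133+ neurospheres from four GBM patients, seven concentrations, 48 h exposure and ATP-based viability; confirmation added three slower-growing patient lines.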

Experiment [15] has as its system astro. The description is as above. The following applies: viability, ATP luminescence, 48 h; series mostly up to 45.9 µM. The gist of the method:
as §2

The mark [16] stands for this setting: at 46.1 µM (top of the series), tumour line C.
Where [17] appears, read: at 45.9 µM (top of the series), tumour line B.
Where [18] appears, read: at 45.9 µM (top of the series), tumour line D.
Where [19] appears, read: at 20 µM (top of the series), tumour line C.
The mark [20] stands for this setting: at 21.2 µM (top of the series), tumour line B.
Setting [21] is: at 21.2 µM (top of the series), tumour line D.
[22] abbreviates: at 21.3 µM (top of the series), tumour line A.
% is scaled to controls: 0 for no effect and ±100 for the full control effect.

With `O=C1c2c(O)cc(O)cc2OC(c2ccc(O)c(O)c2)C1O` (stereo unspecified), the Potency result in experiment [1] was “inactive”.
As to `Cc1nc(-c2ccc(OCC(C)C)c(C#N)c2)sc1C(=O)O`, the Potency entry in [1] and in experiment [2] was “inactive” in each case.
As for `CCCCC(CC)COC(=O)C(C#N)=C(c1ccccc1)c1ccccc1` (stereo unspecified), the Potency result in [1], in experiment [2], in experiment [3], in experiment [4], in [5] and in experiment [6] was “inactive” throughout. In addition, the Potency result in [7], in experiment [8], in experiment [9], in experiment [10], in experiment [11] and in experiment [12] was “inactive” throughout. Moreover, the Potency entry in experiment [13] and in [15] was “inactive” throughout. Also, the activity, negative = cell killing in experiment [14] (setting [16]) was -18.1%. Also, the Potency is 7.08 µM (active) in experiment [14] (tumour line A) and 10 µM (active) in experiment [14] (tumour line D).
For the compound `CC1(C)C(=O)N(CCN2CCC(C(=O)c3ccc(F)cc3)CC2)c2ccccc21`, the Potency entry in experiment [1] was “inactive”.
Take `CC(C)[C@H](N)C(=O)OCCOCn1cnc2c(=O)[nH]c(N)nc21`: the Potency result in experiment [1], in [2], in experiment [3], in experiment [4], in experiment [5] and in experiment [6] was “inactive” throughout. The Potency entry in experiment [7], in [8], in [9], in experiment [10], in [11] and in [12] was “inactive” throughout. Also, the Potency entry in experiment [13] and in experiment [15] was “inactive” each time. The results for the activity, negative = cell killing in [14] (setting [17]), in experiment [14] (setting [18]) and in experiment [14] (setting [16]) were -5.53%, -4.6% and 14.5%, respectively.
Regarding `O=C1NC(=O)C(c2ccccc2[N+](=O)[O-])=C1Nc1ccc(O)c(Cl)c1`, in [1], the Potency entry is “inactive”.
On the same count and under the same terms, then `O=c1cc(N2CCOCC2)oc2c(-c3ccccc3)cccc12`, with “inactive”; and `Cc1cccc(C#Cc2ccccc2)n1`, with “inactive”.
Turning to `Nc1nc(OCc2ccccc2)c2[nH]cnc2n1`, the Potency result in [1] is “inactive”.
Regarding `Nc1cc(C(Cl)=C(Cl)Cl)c(S(N)(=O)=O)cc1S(N)(=O)=O`, the Potency entry in [1], in experiment [2], in experiment [3], in [4], in experiment [5] and in [6] was “inactive” in each case. Moreover, the Potency result in experiment [7], in [8], in experiment [9], in [10], in experiment [11] and in [12] was “inactive” in each case. In addition, the Potency result in [13] and in [15] was “inactive” each time. Also, the activity, negative = cell killing in [14] (setting [19]) is -2.9%; in experiment [14] (setting [20]) it was -5.37%; in [14] (setting [21]) it was -20.2%; in [14] (setting [22]), -22%; in experiment [14] (setting [17]), -15.5%; in [14] (setting [18]), 2.04%. The activity, negative = cell killing in experiment [14] (setting [16]) is 10.7%.
Consider `COc1cc(OC)c(C(=O)CCCN2CCCC2)c(OC)c1`, for which the Potency result in experiment [1], in experiment [2], in experiment [3], in [4], in experiment [5] and in experiment [6] was “inactive” throughout. Besides, the Potency entry in experiment [7], in experiment [8], in experiment [9], in experiment [10], in experiment [11] and in experiment [12] was “inactive” throughout. Also, the Potency result in experiment [13] and in experiment [15] was “inactive” in each case. Moreover, the activity, negative = cell killing is 0.201% in experiment [14] (setting [19]), -11.8% in [14] (setting [20]), -17.1% in experiment [14] (setting [21]) and -24.2% in experiment [14] (setting [22]).
For `Oc1ccc(OCc2ccccc2)cc1`, the Potency result in experiment [1], in experiment [2], in [3], in experiment [4], in [5] and in experiment [6] was “inactive” throughout. Also, the Potency entry in experiment [7], in experiment [8], in experiment [9], in experiment [10], in [11] and in experiment [12] was “inactive” throughout. Moreover, the Potency result in [13] and in [15] was “inactive” throughout. For the same compound, the figures for the activity, negative = cell killing in experiment [14] (setting [19]) and in experiment [14] (setting [20]) were 4.55% and -21.3%, respectively.
Turning to `CCOC(=O)C1=C(O)C(=O)N(Cc2ccccc2)C1`, the Potency result in [1] is “inactive”.
With `O=C(CCc1ccc(O)cc1)c1c(O)cc(O)cc1O`, the Potency in [1] was 5.9 µM (active).
Take `O=C(NCCO[N+](=O)[O-])c1cccnc1`: the Potency entry in [1], in experiment [2], in experiment [3], in experiment [4], in [5] and in experiment [6] was “inactive” throughout. The Potency entry in experiment [7], in experiment [8], in experiment [9], in [10], in experiment [11] and in [12] was “inactive” throughout. Further, the Potency result in experiment [13] and in experiment [15] was “inactive” throughout. Besides, the activity, negative = cell killing was -0.47% in experiment [14] (setting [17]), -18.1% in experiment [14] (setting [18]) and -10.1% in [14] (setting [16]).
As to `NC(=O)Cc1cccc(C(=O)c2ccccc2)c1N`, the Potency entry in experiment [1], in experiment [2], in experiment [3], in [4], in [5] and in experiment [6] was “inactive” in each case. Besides, the Potency entry in [7], in experiment [8], in experiment [9], in experiment [10], in experiment [11] and in [12] was “inactive” throughout. In addition, the Potency entry in experiment [13] and in experiment [15] was “inactive” throughout. Further, the activity, negative = cell killing in experiment [14] (setting [17]) is -10.2%; in experiment [14] (setting [18]), -28%; in experiment [14] (setting [16]), -24.8%.
With `CCN(CCO)CCCC(C)Nc1ccnc2cc(Cl)ccc12` (stereo unspecified), the Potency is 2.35 µM (active) in [1] and 11.2 µM (active) in experiment [14] (tumour line A). Further, the activity change, negative = cytotoxicity in experiment [1] was 15.3% [at 4.84 µM]; in experiment [2] it was 4.86% [at 6.55 µM] and 0.75% [at 6.55 µM]; in experiment [4], 22.4% [at 6.55 µM] and 10.4% [at 6.55 µM]; in [5] it was -1.37% [at 6.55 µM] and -0.815% [at 6.55 µM]; in experiment [6], 2.67% [at 6.55 µM] and -11.2% [at 6.55 µM]; in experiment [7], 9.38% [at 6.55 µM] and 2.44% [at 6.55 µM]. In addition, the activity change, negative = cytotoxicity was -0.0768% [at 6.55 µM] and 4.75% [at 6.55 µM] in experiment [8]; -3.69% [at 6.55 µM] in experiment [9]; 16.5% [at 6.55 µM] and 2.35% [at 6.55 µM] in experiment [10]; -2.72% [at 6.55 µM] and 0.445% [at 6.55 µM] in experiment [11]; 2.96% [at 6.55 µM] and -2.5% [at 6.55 µM] in experiment [12]; 10.4% [at 6.55 µM] and 2.64% [at 6.55 µM] in [13]. Moreover, the values for the activity, negative = cell killing in experiment [14] (setting [17]), in [14] (setting [18]) and in experiment [14] (setting [16]) were -10.8%, -19.9% and 3.19%, respectively. For the same compound, the Potency result in [15] was “inactive”.
